High-throughput results: PubChem BioAssay, National Center for Advancing Translational Sciences (NCATS)
The list is not random: actives were taken first. Their share in the collection is about 7.5%.
FMDV inh: foot and mouth disease virus antiviral activity; FMDV antiviral cell-based qHTS; Potency, µM (top dose mostly 57.9 µM), without a hit: at the highest dose activity change, negative = inhibition, actives largely listed as inhibitors; 410,000 compounds, 1.2% hits; AID 1159524; calls by dose curve; tested in HEK293T cells; also: read-out not given here; potency is read from the fitted curve at half-maximal effect; nearly all actives have a fitted effect of over 45% in size
Vaccinia mCherry: vaccinia inhibition (mCherry reporter). 310,000 compounds, 0.63% hits. Potency, µM (top dose mostly 36.5 µM), for the others: top-dose activity change, negative = inhibition, hits mostly inhibitors. Vaccinia virus mCherry reporter infection, fluorescence; calls by dose curve; tested in A549 cells; also: potency is read from the fitted curve at half-maximal effect; nearly all actives have a fitted effect of over 35% in size
HCV inhibitor: blocks hepatitis C virus. 340,000 compounds, 3.4% hits. Huh7.5.1 HCVcc-Cre infection, luciferase reporter, 44 h. Potency, µM (top dose mostly 41.8 µM), for inactives: top-dose activity change, negative = inhibition, most hits filed as inhibitors; also: potency is read from the fitted curve at half-maximal effect
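A cell-based infection assay in which seeded cells (1,000 per well) receive test compound after 4 h, are inoculated with HCVcc-Cre at approximately 0.5 moi, and are incubated 44 h before luminescence detection.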
Vaccinia Venus: vaccinia inhibition (Venus reporter); Vaccinia virus Venus reporter expression, fluorescence; Potency, µM (doses to about 36.5 µM), for the others: top-dose activity change, negative = inhibition, usual class: inhibitors; 330,000 compounds, 0.46% hits; calls by dose curve; tested in A549 cells; also: potency is read from the fitted curve at half-maximal effect; nearly all actives have a fitted effect of over 30% in size
FBPA Giardia inh: Giardia lamblia aldolase inhibition | A8B2U2 | purified Giardia FBPA | Potency, µM (highest dose often 59.6 µM), for inactives: at the top dose activity, negative = inhibition, most hits filed as inhibitors | 290,000 compounds, 0.71% hits; also: potency is read from the fitted curve at half-maximal effect; nearly all actives have a fitted effect of over 55% in size
Target sequence (A8B2U2 whole entry, looked up): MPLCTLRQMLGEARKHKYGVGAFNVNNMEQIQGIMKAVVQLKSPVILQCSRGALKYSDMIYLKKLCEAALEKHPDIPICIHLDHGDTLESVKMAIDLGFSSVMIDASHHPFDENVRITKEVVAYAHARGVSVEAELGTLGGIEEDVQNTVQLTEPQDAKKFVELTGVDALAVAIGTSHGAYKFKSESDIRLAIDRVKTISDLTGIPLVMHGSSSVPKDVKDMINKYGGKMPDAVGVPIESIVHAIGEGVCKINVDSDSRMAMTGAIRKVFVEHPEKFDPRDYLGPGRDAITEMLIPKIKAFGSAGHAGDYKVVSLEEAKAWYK
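40 nM FBPA preincubated 10 min at RT with compound (up to 57.5 uM final), then substrate plus GAPDH/TPI/NAD/arsenate coupling and diaphorase/resazurin added. Fluorescence read after 20 min at RT, 525/598 nm.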
HCMV antiviral: blocks human cytomegalovirus replication | HFF cells, HCMV-luciferase reporter, 72 h; stronger effect = lower value | activity change, negative = inhibition, % at 57.5 µM | 410,000 compounds, 4.5% hits | AID 1259415; in the data active = activity change below about -60%; inconclusive = no clear call, values can overlap the other calls; inactive = above about -39%
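Steps: HFFs plated, 16 h 37C; compounds added; HCMV-luciferase added to MOI 1 PFU/cell; 72 h 37C; OneGlo reagent, 5 min room temperature; luminescence read, normalized to controls.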
An asterisk follows results filed as active; i = inactive; ? = inconclusive; . = no result shown; ! = a repeat was not active. Unless noted, calls follow the shape of the dose curve; as a rule, active = well fitted curve in the direction sought with a large enough effect; inconclusive = small, poorly fitted or top-dose-only effect, or another doubt; inactive = no such curve, though single readings can be large; an effect the other way counts as inactive or inconclusive. % is scaled to controls: 0 for no effect and ±100 for the full control effect.

SMILES	FMDV inh	Vaccinia mCherry	HCV inhibitor	Vaccinia Venus	FBPA Giardia inh	HCMV antiviral
Cc1nn(-c2ccccc2)nc1C(=O)Nc1cccc(C(=O)NC2CC2)c1	32µM*	-22%	.	?	.	-4
COCCCNC(=O)C1CCN(S(=O)(=O)c2ccc3nc4c(c(C(=O)O)c3c2)CCCCC4)CC1	0%	.	10%	.	1%	-37
COc1ccc(CCN2C(=O)CS/C2=N/NC(=O)c2ccccc2F)cc1OC	-32%	-26%	10%	-25%	2%	6
O=C(c1csc(Nc2cccc3ccccc23)n1)N1CCCC1	15%	.	-8%	.	?	0
CCOC(=O)c1c(C)[nH]c(C(=O)OCC(=O)N2CCN(S(=O)(=O)c3ccc(C)cc3C)CC2)c1C	?	.	14µM*	.	.	-29
COc1cc(NC(=O)c2ccccc2)c(OC)cc1NC(=O)CN1CCCCC1	13%	?	?	-14%	-22%	-3
Cc1nnc(N2CCCC(C(=O)NCc3ccc(OC(C)C)cc3)C2)c2nn(-c3ccccc3)c(C)c12 (stereo not given)	-25%	.	?	.	.	-66*
NC(Cc1ccc(O)c(O)c1)C(=O)O (stereo not given)	-28%	-15%	.	0%	16µM*	.
O=c1cc(O)c2c([nH]1)CCC2	.	-23%	.	-10%	.	.
O=C1C=C(NCCc2cc(Br)c(O)c(Br)c2)C(=O)c2ncccc21	10µM*	?	?	?	.	-100*
CCc1cnc2c(c1SCC(=O)c1ccc(OC)cc1)c(=O)n(C)c(=O)n2C	28µM*	-24%	.	-16%	.	-6
O=C(CS(=O)c1ccc(C(F)(F)F)cc1[N+](=O)[O-])Oc1ccccc1 (stereo not given)	28µM*	-33%	?	-21%	?	?
COc1ccc2cc(C(N)=O)c(=Nc3ccccc3)oc2c1	-11%	i	?	-16%	8%	?
COc1ccc(NC(=O)c2cc(-c3ccc(C)o3)nc3ccccc23)c(OC)c1	15%	.	10µM*	.	.	-19
COC(=O)c1cccc(-n2c(CCC(=O)O)ccc2-c2ccc(OC)cc2)c1	-23%	-29%	.	-21%	.	33
O=C(Nc1ccn(CCCNCC(c2ccccc2)c2ccccc2)c(=O)n1)OCc1ccccc1	-26%	13µM*	.	11µM*	.	-36
CCN(CC)c1ccc(/C=N/Nc2nc3ccccc3[nH]2)c(O)c1	-26%	.	5.6µM*	?	?	-98*
COc1ccc(CCNc2ncnc3sc(C)cc23)cc1OC	32µM*	?	2.2µM*	-17%	?	-70*
Cc1cc([N+](=O)[O-])ccc1NC(=O)c1ccco1	-8%	i	-16%	9%	5%	-30
CCC(=O)C1=C(c2ccc(F)cc2)N(C(=O)CC)n2c(nnc2-c2ccc(OC)cc2)S1	?	-25%	.	-22%	.	5
Cn1cnc([N+](=O)[O-])c1Sc1nc2ccccc2[nH]1	?	?	-8%	-24%	-12%	3
COc1ccc(/C=C/C(=O)NCc2cn(C)nc2C)cc1COc1ccc(Cl)cc1Br	-8%	.	?	.	1%	12
O=C1CSc2ccc(S(=O)(=O)N3CCN(c4ccccc4F)CC3)cc2N1	?	.	?	.	.	-76*
Cc1cnc(CNC(=O)c2csc([C@H]3C[C@H](O)[C@@H](CO)O3)n2)cn1	-8%	-4%	.	3%	.	-15
CC(C)CN1CCN(Cc2cnc(-c3ccc(Cl)cc3)nc2)CC1CCO (stereo not given)	11%	.	?	.	1%	40
CCCCCN1C(C(=O)c2ccccc2)=C(NC(C)=O)c2ccccc2S1(=O)=O	16%	-8%	.	5%	.	-70*
Cc1cc2c(c(-c3nc4ccccc4s3)c1)OC(CNC(=O)c1occc1C)C2 (stereo not given)	14%	-9%	.	7%	.	.
CCOC(=O)c1ccccc1NC(=O)COc1coc(CN2CCc3ccccc32)cc1=O	-26%	-21%	?	-24%	.	5
CCOC(=O)C1CCN(C(=O)CN2c3ccc(C(C)C)cc3-c3ccccc3S2(=O)=O)CC1	73%	3%	.	-13%	.	5
COCCCn1c(-c2ccc(S(=O)(=O)N3CCOCC3)cc2)csc1=Nc1ccccc1	11µM*	-5%	?	?	1%	-88*!
